Unmarked numbers belong to inactive results. For some of these results: Potency and affinity values are given separately. Calls of active or inactive are those of the source. Unless noted, how the calls were made is not given here.

20 compounds from PubChem BioAssay can be followed below.

Experiment [1] can be described thus: antimalarial activity against Dd2 strain (AID 2302;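 active means growth inhibition above 50% at the single 2 µM test dose, taken to imply half-maximal potency below 2 µM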;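 further: 0% = DMSO untreated growth and 100% = chloroquine plus artemisinin killed control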). The settings on record: P. falciparum Dd2 in RBCs, LDH growth readout, 72 h; at 2 µM; stronger effect = higher value.
Experiment [2] can be described thus: HepG2 cytotoxicity, primary screen, cytotoxicity control for P. falciparum antimalarial project, cell-based, ATP luminescence (AID 2303;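 active means inhibition above 50%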;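 further: 0% = DMSO wells and 100% = digitonin-killed cells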). The settings on record: HepG2 viability, 24-48 h, at 10 µM, stronger effect = higher value.
The target in experiment [3] is L-lactate dehydrogenase (Plasmodium falciparum (isolate CDC / Honduras)) (UniProt Q27743). In words: PfLDH activity inhibition – cell lysate, 3D7 strain, counter-screen for P. falciparum growth inhibition project (AID 2304).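 Further: 0% = vehicle and 100% = reference inhibitor.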 The following applies: P. falciparum 3D7 crude extract, LDH APAD/NBT absorbance; at 2 µM; stronger effect = higher value. (Counterscreens check selectivity or assay interference.)

Experiment [4] in a line: inhibition of 3D7 malaria parasite growth – strain 3D7 (AID 2306).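 Further: 0% = DMSO wells and 100% = chloroquine plus artemisinin control wells.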 The settings on record: P. falciparum 3D7 erythrocytic growth, LDH absorbance, 72 h; at 2 µM; stronger effect = higher value.
The target of experiment [5] is Calcium-dependent protein kinase 1 (Plasmodium falciparum (isolate 3D7)) (UniProt P62344). Kind of experiment: PfCDPK1 kinase inhibitors, biochemical, TCAMS library (AID 1159585; cut-off not given, nearly all actives have IC50 up to about 0.98 µM;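 further: inhibitors leave more ATP so luminescence rises with inhibition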). The following applies: recombinant PfCDPK1, Kinase-Glo ATP depletion luminescence. In general terms: Kinase-Glo measures the ATP left after a reaction by luminescence.
For experiment [6], the target named is Plasmodium falciparum protein kinase 6 (PK6, PF3D7_1337100) (UniProt Q8IDW1). In words: PfPK6 kinase inhibitors, biochemical, TCAMS library (AID 1159586). The settings on record: recombinant PfPK6, Kinase-Glo ATP depletion luminescence.
The target in experiment [7] is Protein kinase 7 (PK7), Plasmodium falciparum 3D7 (PF3D7_0213400) (UniProt Q7YTF7). Kind of experiment: inhibition of Plasmodium PK7 catalytic activity – biochemical, TCAMS antimalarial set, Kinase-Glo luminescence (AID 1159587). The following applies: recombinant PfPK7, Kinase-Glo ATP depletion luminescence.
The target in experiment [8] is Calcium-dependent protein kinase 4 (Plasmodium falciparum (isolate 3D7)) (UniProt Q8IBS5). Kind of experiment: PfCDPK4 kinase inhibitors, biochemical, TCAMS library (AID 1159588; cut-off not given, nearly all actives have IC50 up to about 0.91 µM). The settings on record: recombinant PfCDPK4, Kinase-Glo ATP depletion luminescence.
Chain of Calcium-dependent protein kinase 4 (Plasmodium falciparum (isolate 3D7)) (Q8IBS5 whole entry, looked up): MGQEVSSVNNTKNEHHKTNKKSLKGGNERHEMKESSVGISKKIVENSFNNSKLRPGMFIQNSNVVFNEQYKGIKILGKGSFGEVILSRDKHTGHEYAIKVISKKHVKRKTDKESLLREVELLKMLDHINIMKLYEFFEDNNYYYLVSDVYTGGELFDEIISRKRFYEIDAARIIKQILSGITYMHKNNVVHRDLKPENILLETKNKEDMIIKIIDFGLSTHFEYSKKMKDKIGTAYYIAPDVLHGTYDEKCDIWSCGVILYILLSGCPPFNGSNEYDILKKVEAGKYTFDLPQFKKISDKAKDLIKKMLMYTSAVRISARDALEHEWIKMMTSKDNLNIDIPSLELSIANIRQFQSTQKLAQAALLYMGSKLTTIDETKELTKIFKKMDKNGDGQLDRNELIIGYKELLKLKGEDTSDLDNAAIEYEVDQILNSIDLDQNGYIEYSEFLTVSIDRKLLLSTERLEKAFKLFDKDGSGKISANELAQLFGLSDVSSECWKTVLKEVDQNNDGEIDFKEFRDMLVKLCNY

Chain of L-lactate dehydrogenase (Plasmodium falciparum (isolate CDC / Honduras)) (Q27743 whole entry, looked up): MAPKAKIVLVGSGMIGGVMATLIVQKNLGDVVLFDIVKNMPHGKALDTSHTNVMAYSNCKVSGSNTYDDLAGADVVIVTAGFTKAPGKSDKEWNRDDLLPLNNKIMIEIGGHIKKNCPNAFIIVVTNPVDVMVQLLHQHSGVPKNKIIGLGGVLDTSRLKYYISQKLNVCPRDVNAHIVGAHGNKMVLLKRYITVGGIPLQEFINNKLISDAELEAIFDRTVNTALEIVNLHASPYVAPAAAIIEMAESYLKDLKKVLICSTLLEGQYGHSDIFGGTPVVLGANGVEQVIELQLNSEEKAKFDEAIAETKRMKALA
Chain of Protein kinase 7 (PK7), Plasmodium falciparum 3D7 (PF3D7_0213400) (Q7YTF7 1-343): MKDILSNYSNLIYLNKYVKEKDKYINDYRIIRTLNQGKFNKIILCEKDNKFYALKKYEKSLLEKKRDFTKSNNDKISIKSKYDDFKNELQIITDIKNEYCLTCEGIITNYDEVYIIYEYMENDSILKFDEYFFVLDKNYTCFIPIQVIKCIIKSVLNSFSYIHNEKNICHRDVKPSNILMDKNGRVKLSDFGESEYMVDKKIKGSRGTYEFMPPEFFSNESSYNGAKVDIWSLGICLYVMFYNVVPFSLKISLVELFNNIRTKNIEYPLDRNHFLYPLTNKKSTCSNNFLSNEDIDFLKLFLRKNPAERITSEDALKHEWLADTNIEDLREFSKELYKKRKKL
Chain of Plasmodium falciparum protein kinase 6 (PK6, PF3D7_1337100) (Q8IDW1 1-305): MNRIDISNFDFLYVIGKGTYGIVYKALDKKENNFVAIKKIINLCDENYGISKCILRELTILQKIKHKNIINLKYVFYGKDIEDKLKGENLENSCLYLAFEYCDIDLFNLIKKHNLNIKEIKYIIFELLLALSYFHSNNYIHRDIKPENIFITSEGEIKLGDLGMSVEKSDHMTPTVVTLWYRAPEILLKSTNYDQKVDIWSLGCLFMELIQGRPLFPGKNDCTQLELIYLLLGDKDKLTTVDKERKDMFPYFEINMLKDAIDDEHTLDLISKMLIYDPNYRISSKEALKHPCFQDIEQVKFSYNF
Chain of Calcium-dependent protein kinase 1 (Plasmodium falciparum (isolate 3D7)) (P62344 whole entry, looked up): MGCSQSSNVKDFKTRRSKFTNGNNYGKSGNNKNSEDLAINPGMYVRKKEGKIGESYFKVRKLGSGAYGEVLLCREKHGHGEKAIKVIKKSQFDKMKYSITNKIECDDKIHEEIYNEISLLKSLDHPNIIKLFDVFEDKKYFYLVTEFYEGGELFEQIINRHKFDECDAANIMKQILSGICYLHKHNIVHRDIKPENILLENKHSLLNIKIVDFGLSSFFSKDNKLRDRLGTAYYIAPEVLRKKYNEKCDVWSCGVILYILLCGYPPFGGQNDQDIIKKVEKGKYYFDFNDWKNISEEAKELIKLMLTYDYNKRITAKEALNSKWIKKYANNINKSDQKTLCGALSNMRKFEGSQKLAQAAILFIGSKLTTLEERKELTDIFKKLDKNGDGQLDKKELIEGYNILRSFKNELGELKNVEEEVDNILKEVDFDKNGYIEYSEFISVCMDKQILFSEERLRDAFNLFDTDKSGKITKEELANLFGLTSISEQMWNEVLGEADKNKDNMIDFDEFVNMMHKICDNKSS

By inhibition is commonly meant the drop in the measured response relative to a control, in per cent. Consider `CCCOc1ccc(CCNCCCCNCCc2ccc(OCCC)c3ccccc23)c2ccccc12`, for which the growth inhibition in experiment [1] is 52% (active); in experiment [4], 93% (active). Further, the inhibition in experiment [2] was 100% (active); in experiment [3] it was 7%. The result in experiment [5], in experiment [6], in experiment [7] and in experiment [8] was inactive.

Consider `COc1ccc(OC)c2c1CCN(CCN1CCC(C(=O)Nc3ccc(C(=O)Nc4ccc(Cl)cc4)cc3)CC1)C2`, for which the growth inhibition in experiment [1] and in experiment [4] was 100% (active) throughout. For the same compound, the inhibition was 25% in experiment [2] and -2% in experiment [3]. Also, the result in experiment [5], in experiment [6], in experiment [7] and in experiment [8] was inactive.

Turning to `O=C(NCCCCN1CCC[C@@H]2c3cccc(O)c3CC[C@@H]21)c1ccc(-c2ccccc2)cc1`, the growth inhibition in experiment [1] was 4%; in experiment [4] it was 93% (active). In addition, the inhibition was 18% in experiment [2] and 3% in experiment [3]. Besides, the outcome in experiment [5], in experiment [6], in experiment [7] and in experiment [8] was inactive.

Take `CCOC(=O)c1[nH]c(-c2ccccc2)nc1-n1nc(C)cc1C`: the figures for the growth inhibition in experiment [1] and in experiment [4] were 9% and 92% (active), respectively. Moreover, the inhibition was 7% in experiment [2] and 2% in experiment [3]. The result in experiment [5], in experiment [6], in experiment [7] and in experiment [8] was inactive.

For the compound `Cn1nc2ccc3ccccc3c2nc1=N`, the growth inhibition in experiment [1] was 85% (active); in experiment [4], 91% (active). Further, the inhibition is 100% (active) in experiment [2] and -4% in experiment [3]. Further, the result in experiment [5], in experiment [6], in experiment [7] and in experiment [8] was inactive.

Turning to `CC(CN1CCN(C)CC1)C(=O)Nc1ccc(-c2cccc(-c3nc4ccccc4[nH]3)c2)cc1` (stereo not given), the values for the growth inhibition in experiment [1] and in experiment [4] were 81% (active) and 94% (active), respectively. The inhibition in experiment [2] is 4%; in experiment [3] it was 3%. Moreover, the outcome in experiment [5], in experiment [6], in experiment [7] and in experiment [8] was inactive.

As for `CCc1c(CCNCCCCCCNCCc2ccc(OC)c(OC)c2C)ccc(OC)c1OC`, the growth inhibition in experiment [1] is 1%; in experiment [4], 98% (active). Further, the inhibition in experiment [2] is 16%; in experiment [3], 5%. Moreover, the result in experiment [5], in experiment [6], in experiment [7] and in experiment [8] was inactive.

Turning to `CN(C)CCCNC(=O)c1ccccc1Sc1ccccc1C#N`, the values for the growth inhibition in experiment [1] and in experiment [4] were 3% and 89% (active), respectively. Moreover, the inhibition in experiment [2] was 11%; in experiment [3], 2%. The outcome in experiment [5], in experiment [6], in experiment [7] and in experiment [8] was inactive.

In the case of `COc1cc(-n2c(CN3CCCC3)nc3cc(-c4ccc(Cl)cc4)sc3c2=O)ccc1OCCN1CCCC1`, the growth inhibition in experiment [1] is 90% (active); in experiment [4], 94% (active). Moreover, the inhibition in experiment [2] is 66% (active); in experiment [3], -5%. The outcome in experiment [5], in experiment [6], in experiment [7] and in experiment [8] was inactive.

In the case of `O=C(Nc1ccc2ccccc2c1)N1CCC(NCc2cccc([N+](=O)[O-])c2)CC1`, the growth inhibition in experiment [1] was -3%; in experiment [4], 98% (active). Further, the inhibition is -1% in experiment [2] and 2% in experiment [3]. The outcome in experiment [5], in experiment [6], in experiment [7] and in experiment [8] was inactive.

As to `COc1cccc(-c2cc(C(=O)Nc3ccc4nc(-c5ccccc5)[nH]c4c3)[nH]n2)c1`, the growth inhibition in experiment [1] is 65% (active); in experiment [4] it was 100% (active). In addition, the results for the inhibition in experiment [2] and in experiment [3] were 68% (active) and 2%, respectively. The outcome in experiment [5], in experiment [6], in experiment [7] and in experiment [8] was inactive.

As to `CS(=O)(=O)NCCCNCc1cccc(-c2cccc(-c3nc4ccc(C(F)(F)F)cc4[nH]3)c2)c1`, the growth inhibition in experiment [1] was 100% (active); in experiment [4], 99% (active). For the same compound, the inhibition in experiment [2] was 17%; in experiment [3], 5%. Further, the result in experiment [5], in experiment [6], in experiment [7] and in experiment [8] was inactive.

As to `O=C(Nc1ccc2c(c1)CCC2)N[C@H]1CCN(CCCCCNC(=O)[C@@H]2C[C@H]2c2ccc(Cl)c(Cl)c2)C1`, the growth inhibition in experiment [1] was -3%; in experiment [4], 86% (active). In addition, the inhibition is 37% in experiment [2] and 2% in experiment [3]. In addition, the result in experiment [5], in experiment [6], in experiment [7] and in experiment [8] was inactive.

For `CC(C)c1ccc(NC(=O)c2cccc(CN3CCCN(Cc4cccc(C#N)c4)CC3)c2)cc1`, the growth inhibition in experiment [1] is 15%; in experiment [4] it was 93% (active). In addition, the results for the inhibition in experiment [2] and in experiment [3] were 48% and -5%, respectively. Also, the outcome in experiment [5], in experiment [6], in experiment [7] and in experiment [8] was inactive.

With `CC1(C)N=C(N)N=C(N)N1OCCCOc1cc(Cl)cc(Cl)c1`, the growth inhibition is 97% (active) in experiment [1] and 95% (active) in experiment [4]. The figures for the inhibition in experiment [2] and in experiment [3] were 62% (active) and 0%, respectively. For the same compound, the outcome in experiment [5], in experiment [6], in experiment [7] and in experiment [8] was inactive.

For the compound `Cc1cc2nc(-c3ccc(C(=O)NCc4ccc(Cl)c(Cl)c4)cc3)[nH]c2cc1C`, the growth inhibition is 83% (active) in experiment [1] and 96% (active) in experiment [4]. The inhibition in experiment [2] was 6%; in experiment [3], 1%. For the same compound, the result in experiment [5], in experiment [6], in experiment [7] and in experiment [8] was inactive.

With `N#Cc1ccc(-c2ccc(C(=O)NCCCCN3CCC(c4ccc5c(c4OCc4ccccn4)CCCC5)CC3)cc2)cc1`, the growth inhibition in experiment [1] was 39%; in experiment [4], 96% (active). Besides, the values for the inhibition in experiment [2] and in experiment [3] were 37% and 6%, respectively. The outcome in experiment [5], in experiment [6], in experiment [7] and in experiment [8] was inactive.

Regarding `O=[N+]([O-])c1cccc(C=NNc2ccnc3cc(F)ccc23)c1`, the growth inhibition in experiment [1] and in experiment [4] was 100% (active) throughout. In addition, the inhibition in experiment [2] is 4%; in experiment [3], -1%. Further, the outcome in experiment [5], in experiment [6], in experiment [7] and in experiment [8] was inactive.

In the case of `NC1=NC(Cc2ccccc2)N(c2ccc(Cl)cc2)C(N)=N1` (stereo not given), the growth inhibition in experiment [1] was 4%; in experiment [4], 93% (active). Besides, the inhibition was 21% in experiment [2] and -2% in experiment [3]. For the same compound, the outcome in experiment [5], in experiment [6], in experiment [7] and in experiment [8] was inactive.

On to `CS(=O)(=O)c1ccc(-c2cnc(N)c(-c3cccc(O)c3)c2)cc1`, for which the growth inhibition in experiment [1] was 97% (active); in experiment [4], 98% (active). The inhibition is 48% in experiment [2] and -3% in experiment [3]. The result in experiment [5], in experiment [6], in experiment [7] and in experiment [8] was inactive.
